From PubChem BioAssay (EPA / NIEHS)
More than one record can exist for a structure, and the calls need not agree. Activity calls are given as the source filed them. Rule for the calls, unless noted: active = hit-call score of the fitted dose curve at least 0.9, where 1 is the maximum; inactive = score below 0.9.

Assays:
[1] = target: Peroxisome proliferator-activated receptor gamma (Homo sapiens) (UniProt P37231); test: OT_PPARg_PPARgSRC1_1440: Odyssey Thera (OT) 24-hour Protein-Complementation Assay for Peroxisome Proliferator-activated Receptor Gamma/ SRC-1 Co-activator (AID 2283388; active = hit-call score of the fitted dose curve at least 0.9, where 1 is the maximum)
Summary of the method: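 HEK293T transiently transfected with PPARg/SRC-1 split-Venus YFP fusions 48 h before dosing, then treated 24 h at 37C. Fixed cells imaged; nuclear/cytoplasmic 488 nm fluorescence ratio, gain of signal versus DMSO.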

[2] = CEETOX_H295R_OHPREG: CeeTox H295R High-throughput Steroidogenesis Assay for OH-Pregnenolone (OHPREG) (AID 2283434); settings: actives raise or lower the signal
Summary of the method: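 Hormone levels in spent medium were measured by tandem mass spectrometry following liquid-liquid extraction. Cells (H295R) had been forskolin-stimulated (10 uM, 48 h) before a 48 h chemical exposure at 0.1% DMSO, with activity fitted in both directions against DMSO.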

[3] = CEETOX_H295R_OHPROG: CeeTox H295R High-throughput Steroidogenesis Assay for OH-Progesterone (OHPROG) (AID 2283435); settings: actives raise or lower the signal;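 for AC50: human adrenal H295R cells primed 48 h with 10 µM forskolin; 17alpha-hydroxyprogesterone secreted into medium measured by HPLC-MS/MS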
Summary of the method: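 Secreted 17alpha-hydroxyprogesterone is read by tandem MS from media of forskolin-primed H295R cells dosed with chemical for 48 h. Activity is fitted in both directions against DMSO baseline; cytotoxic concentrations are re-tested diluted.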

[4] = CEETOX_H295R_ANDR: CeeTox H295R High-throughput Steroidogenesis Assay for Androstenedione (ANDR) (AID 2283436); settings: actives raise or lower the signal
Summary of the method: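 Read-out is androstenedione secreted into medium, measured by tandem mass spectrometry after liquid-liquid extraction. Cells were H295R, dosed for 48 h per modified OECD 456; activity fitted in both directions relative to DMSO.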

[5] = CEETOX_H295R_CORTIC: CeeTox H295R High-throughput Steroidogenesis Assay for Corticosterone (CORTIC) (AID 2283437); settings: actives raise or lower the signal;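 note: corticosterone secreted into medium quantified by mass spectrometry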
Summary of the method: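 Corticosterone secreted into medium is measured by reverse-phase HPLC with tandem MS following liquid-liquid extraction. Cells are forskolin-stimulated (10 uM, 48 h) before 48 h test exposure; activity fitted in both directions against DMSO.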

[6] = CEETOX_H295R_DOC: CeeTox H295R High-throughput Steroidogenesis Assay for DOC (AID 2283439); settings: actives raise or lower the signal
Summary of the method: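 Secreted DOC was quantified from H295R media by HPLC-MS/MS after 48 h chemical exposure following 48 h forskolin (10 uM) prestimulation. Values were fitted in both directions relative to DMSO, the negative control and baseline.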

[7] = CEETOX_H295R_ESTRADIOL: CeeTox H295R High-throughput Steroidogenesis Assay for Estradiol (AID 2283440); settings: actives raise or lower the signal;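 note: estradiol secreted into medium quantified by LC-MS/MS after dansyl derivatisation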
Summary of the method: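 H295R cells pre-stimulated 48 h with 10 uM forskolin, then exposed 48 h to chemical in 0.1% DMSO. Medium estradiol quantified by MTBE extraction, dansyl derivatisation and HPLC-MS/MS; bidirectional fit versus DMSO; MTT viability required >/=70%.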

[8] = CEETOX_H295R_ESTRONE: CeeTox H295R High-throughput Steroidogenesis Assay for Estrone (AID 2283441); settings: actives raise or lower the signal;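 note: estrone secreted into medium measured by LC-MS/MS after dansyl derivatization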;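 for AC50: human adrenal H295R cells prestimulated with forskolin for two days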
Summary of the method: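 H295R cells; 48 h forskolin (10 uM) prestimulation; 48 h compound exposure, 0.1% DMSO final. Medium estrone: MTBE extraction, dansyl derivatization, HPLC-MS/MS. Bidirectional fit vs DMSO.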

[9] = CEETOX_H295R_PROG: CeeTox H295R High-throughput Steroidogenesis Assay for Progesterone (PROG) (AID 2283442); settings: actives raise or lower the signal;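 for AC50: human H295R adrenal cells primed with 10 µM forskolin before dosing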
Summary of the method: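 H295R adrenal cells prestimulated 48 h with 10 uM forskolin, then exposed 48 h to test chemical in 0.1% DMSO. Progesterone in medium quantified by HPLC-MS/MS after MTBE extraction; viability checked by MTT in same wells.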

[10] = read-out: Tumor necrosis factor receptor superfamily member 6 (Homo sapiens) (UniProt P25445); test: LTEA_HepaRG_FAS: Life Technologies and Expression Analysis (LTEA) Assay for Fas cell surface death receptor (FAS) using HepaRG (AID 2283447); settings: mRNA level, 48 h; actives raise or lower the signal
Summary of the method: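 FAS transcript level was measured by TaqMan qRT-PCR against three housekeeping genes after 48 h chemical exposure. Cells were HepaRG, 0.5% DMSO vehicle, with a top concentration of 100 uM and half-log dilutions over eight points, in duplicate.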

[11] = read-out: Fatty acid synthase (Homo sapiens) (UniProt P49327); test: LTEA_HepaRG_FASN: Life Technologies and Expression Analysis (LTEA) Assay for Fatty Acid Synthase (FASN) using HepaRG (AID 2283448); settings: mRNA level, 48 h; actives raise or lower the signal
Summary of the method: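 Transcript-level assay: HepaRG liver cells are treated for 48 h across an eight-point range topping at 100 uM, and FASN mRNA, normalized to three housekeeping genes, is compared with DMSO controls in both directions.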

[12] = read-out: Cyclin D2 (CCND2), CCND2 (gene 894); test: LTEA_HepaRG_CCND2: Life Technologies and Expression Analysis (LTEA) Assay for Cyclin D2 (CCND2) using HepaRG (AID 2283449); settings: mRNA level, 48 h; actives raise or lower the signal
Summary of the method: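 Read-out is CCND2 mRNA level measured by qRT-PCR in human HepaRG liver cells and normalised to three housekeeping genes. Chemicals were applied for 48 h at up to 100 uM, with gain or loss fitted relative to 0.5% DMSO.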

[13] = read-out: Cyclin Dependent Kinase Inhibitor 1A (CDKN1A), CDKN1A (gene 1026); test: LTEA_HepaRG_CDKN1A: Life Technologies and Expression Analysis (LTEA) Assay for Cyclin Dependent Kinase Inhibitor 1A (CDKN1A) using HepaRG (AID 2283450); settings: mRNA level, 48 h; actives raise or lower the signal
Summary of the method: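 Differentiated HepaRG cells in serum-free induction medium, exposed 48 h in duplicate to eight half-log concentrations up to 100 uM in 0.5% DMSO. mRNA measured by TaqMan qRT-PCR, normalized to ACTB, GAPDH, POLR2A; bidirectional fit versus DMSO.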

[14] = read-out: Cyclin D1 (CCND1), CCND1 (gene 595); test: LTEA_HepaRG_CCND1: Life Technologies and Expression Analysis (LTEA) Assay for Cyclin D1 (CCND1) using HepaRG (AID 2283451); settings: mRNA level, 48 h; actives raise or lower the signal
Summary of the method: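 Differentiated HepaRG cells exposed 48 h in serum-free induction medium to eight half-log concentrations from 100 uM top, 0.5% DMSO, duplicates. CCND1 mRNA measured by Fluidigm TaqMan qRT-PCR, normalised to ACTB, GAPDH, POLR2A; bidirectional fit.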

[15] = read-out: catalase (CAT), CAT (gene 847); test: LTEA_HepaRG_CAT: Life Technologies and Expression Analysis (LTEA) Assay for catalase (CAT) using HepaRG (AID 2283452); settings: mRNA level, 48 h; actives raise or lower the signal;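 for AC50: TaqMan qRT-PCR signal normalized to ACTB GAPDH and POLR2A housekeeping genes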
Summary of the method: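 Expression of CAT was quantified by TaqMan qRT-PCR with ACTB/GAPDH/POLR2A normalization after 48 h chemical exposure of HepaRG. Eight-point half-log series, top 100 uM, in 0.5% DMSO; gain or loss fitted against vehicle.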

[16] = read-out: flavin-containing dimethylaniline monooxygenases 3 (FMO3), FMO3 (gene 2328); test: LTEA_HepaRG_FMO3: Life Technologies and Expression Analysis (LTEA) Assay for flavin-containing dimethylaniline monooxygenases 3 (FMO3) using HepaRG (AID 2283453); settings: mRNA level, 48 h; actives raise or lower the signal;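 for AC50: FMO3 transcript by TaqMan qRT-PCR normalized to ACTB GAPDH and POLR2A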
Summary of the method: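 HepaRG, 48 h exposure, 8-pt half-log series from 100 uM, 0.5% DMSO vehicle, duplicates; FMO3 transcript by Fluidigm TaqMan qRT-PCR, housekeeping-normalized; gain/loss fit vs DMSO.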

[17] = read-out: Cytochrome P450 (CYP1A1), CYP1A1 (gene 1543); test: LTEA_HepaRG_CYP1A1: Life Technologies and Expression Analysis (LTEA) Assay for Cytochrome P450 (CYP1A1) using HepaRG (AID 2283454); settings: mRNA level, 48 h; actives raise or lower the signal
Summary of the method: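 Differentiated human HepaRG cells, after 48 h plating, exposed in duplicate for 48 h in serum-free induction medium to 8 half-log concentrations up to 100 uM in 0.5% DMSO. CYP1A1 mRNA by qRT-PCR, normalized to ACTB/GAPDH/POLR2A; bidirectional fit versus DMSO.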

[18] = read-out: CFLAR gene, CFLAR (gene 8837); test: LTEA_HepaRG_CFLAR: Life Technologies and Expression Analysis (LTEA) Assay for CFLAR gene using HepaRG (AID 2283455); settings: mRNA level, 48 h; actives raise or lower the signal
Summary of the method: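 HepaRG, 48 h exposure, 8-pt conc-response (100 uM top, half-log), 0.5% DMSO vehicle, duplicates. CFLAR expression by qRT-PCR; ACTB/GAPDH/POLR2A normalization; gain or loss fit vs DMSO baseline.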

[19] = read-out: Forkhead box O1 (FOXO1), FOXO1 (gene 2308); test: LTEA_HepaRG_FOXO1: Life Technologies and Expression Analysis (LTEA) Assay for Forkhead box O1 (FOXO1) using HepaRG (AID 2283456); settings: mRNA level, 48 h; actives raise or lower the signal
Summary of the method: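 Readout is FOXO1 transcript level by multiplexed qRT-PCR against three housekeeping genes, curve-fitted in both directions relative to 0.5% DMSO vehicle. Human HepaRG cultures received chemicals for 48 h, up to 100 uM in half-log steps.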

[20] = CEETOX_H295R_TESTO: CeeTox H295R High-throughput Steroidogenesis Assay for Testosterone (TESTO) (AID 2283457); settings: actives raise or lower the signal;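 for AC50: cells exposed to chemicals for 48 h before medium collection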
Summary of the method: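 H295R adrenal cells, passage ≤10, exposed to chemicals for 48 h. Testosterone in medium measured by MTBE extraction and HPLC-MS/MS against a 7-point standard curve. Bidirectional fit versus DMSO; MTT viability checked in the same wells.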

Peroxisome proliferator-activated receptor gamma (Homo sapiens), sequence (P37231 whole entry, looked up, the tested form may be a part): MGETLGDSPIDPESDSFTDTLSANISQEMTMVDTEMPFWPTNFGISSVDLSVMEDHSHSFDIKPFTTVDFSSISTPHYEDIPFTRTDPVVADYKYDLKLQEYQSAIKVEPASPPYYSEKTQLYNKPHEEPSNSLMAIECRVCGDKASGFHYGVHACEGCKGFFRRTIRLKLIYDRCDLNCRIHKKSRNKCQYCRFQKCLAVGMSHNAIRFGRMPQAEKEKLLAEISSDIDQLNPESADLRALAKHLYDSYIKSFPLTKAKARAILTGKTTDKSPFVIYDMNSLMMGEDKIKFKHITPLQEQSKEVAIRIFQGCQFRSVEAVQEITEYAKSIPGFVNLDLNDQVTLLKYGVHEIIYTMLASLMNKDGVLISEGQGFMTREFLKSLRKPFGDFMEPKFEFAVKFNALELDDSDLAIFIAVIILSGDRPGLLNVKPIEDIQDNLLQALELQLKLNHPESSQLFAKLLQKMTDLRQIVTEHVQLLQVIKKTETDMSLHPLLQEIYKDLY
Fatty acid synthase (Homo sapiens), sequence (P49327 whole entry, looked up): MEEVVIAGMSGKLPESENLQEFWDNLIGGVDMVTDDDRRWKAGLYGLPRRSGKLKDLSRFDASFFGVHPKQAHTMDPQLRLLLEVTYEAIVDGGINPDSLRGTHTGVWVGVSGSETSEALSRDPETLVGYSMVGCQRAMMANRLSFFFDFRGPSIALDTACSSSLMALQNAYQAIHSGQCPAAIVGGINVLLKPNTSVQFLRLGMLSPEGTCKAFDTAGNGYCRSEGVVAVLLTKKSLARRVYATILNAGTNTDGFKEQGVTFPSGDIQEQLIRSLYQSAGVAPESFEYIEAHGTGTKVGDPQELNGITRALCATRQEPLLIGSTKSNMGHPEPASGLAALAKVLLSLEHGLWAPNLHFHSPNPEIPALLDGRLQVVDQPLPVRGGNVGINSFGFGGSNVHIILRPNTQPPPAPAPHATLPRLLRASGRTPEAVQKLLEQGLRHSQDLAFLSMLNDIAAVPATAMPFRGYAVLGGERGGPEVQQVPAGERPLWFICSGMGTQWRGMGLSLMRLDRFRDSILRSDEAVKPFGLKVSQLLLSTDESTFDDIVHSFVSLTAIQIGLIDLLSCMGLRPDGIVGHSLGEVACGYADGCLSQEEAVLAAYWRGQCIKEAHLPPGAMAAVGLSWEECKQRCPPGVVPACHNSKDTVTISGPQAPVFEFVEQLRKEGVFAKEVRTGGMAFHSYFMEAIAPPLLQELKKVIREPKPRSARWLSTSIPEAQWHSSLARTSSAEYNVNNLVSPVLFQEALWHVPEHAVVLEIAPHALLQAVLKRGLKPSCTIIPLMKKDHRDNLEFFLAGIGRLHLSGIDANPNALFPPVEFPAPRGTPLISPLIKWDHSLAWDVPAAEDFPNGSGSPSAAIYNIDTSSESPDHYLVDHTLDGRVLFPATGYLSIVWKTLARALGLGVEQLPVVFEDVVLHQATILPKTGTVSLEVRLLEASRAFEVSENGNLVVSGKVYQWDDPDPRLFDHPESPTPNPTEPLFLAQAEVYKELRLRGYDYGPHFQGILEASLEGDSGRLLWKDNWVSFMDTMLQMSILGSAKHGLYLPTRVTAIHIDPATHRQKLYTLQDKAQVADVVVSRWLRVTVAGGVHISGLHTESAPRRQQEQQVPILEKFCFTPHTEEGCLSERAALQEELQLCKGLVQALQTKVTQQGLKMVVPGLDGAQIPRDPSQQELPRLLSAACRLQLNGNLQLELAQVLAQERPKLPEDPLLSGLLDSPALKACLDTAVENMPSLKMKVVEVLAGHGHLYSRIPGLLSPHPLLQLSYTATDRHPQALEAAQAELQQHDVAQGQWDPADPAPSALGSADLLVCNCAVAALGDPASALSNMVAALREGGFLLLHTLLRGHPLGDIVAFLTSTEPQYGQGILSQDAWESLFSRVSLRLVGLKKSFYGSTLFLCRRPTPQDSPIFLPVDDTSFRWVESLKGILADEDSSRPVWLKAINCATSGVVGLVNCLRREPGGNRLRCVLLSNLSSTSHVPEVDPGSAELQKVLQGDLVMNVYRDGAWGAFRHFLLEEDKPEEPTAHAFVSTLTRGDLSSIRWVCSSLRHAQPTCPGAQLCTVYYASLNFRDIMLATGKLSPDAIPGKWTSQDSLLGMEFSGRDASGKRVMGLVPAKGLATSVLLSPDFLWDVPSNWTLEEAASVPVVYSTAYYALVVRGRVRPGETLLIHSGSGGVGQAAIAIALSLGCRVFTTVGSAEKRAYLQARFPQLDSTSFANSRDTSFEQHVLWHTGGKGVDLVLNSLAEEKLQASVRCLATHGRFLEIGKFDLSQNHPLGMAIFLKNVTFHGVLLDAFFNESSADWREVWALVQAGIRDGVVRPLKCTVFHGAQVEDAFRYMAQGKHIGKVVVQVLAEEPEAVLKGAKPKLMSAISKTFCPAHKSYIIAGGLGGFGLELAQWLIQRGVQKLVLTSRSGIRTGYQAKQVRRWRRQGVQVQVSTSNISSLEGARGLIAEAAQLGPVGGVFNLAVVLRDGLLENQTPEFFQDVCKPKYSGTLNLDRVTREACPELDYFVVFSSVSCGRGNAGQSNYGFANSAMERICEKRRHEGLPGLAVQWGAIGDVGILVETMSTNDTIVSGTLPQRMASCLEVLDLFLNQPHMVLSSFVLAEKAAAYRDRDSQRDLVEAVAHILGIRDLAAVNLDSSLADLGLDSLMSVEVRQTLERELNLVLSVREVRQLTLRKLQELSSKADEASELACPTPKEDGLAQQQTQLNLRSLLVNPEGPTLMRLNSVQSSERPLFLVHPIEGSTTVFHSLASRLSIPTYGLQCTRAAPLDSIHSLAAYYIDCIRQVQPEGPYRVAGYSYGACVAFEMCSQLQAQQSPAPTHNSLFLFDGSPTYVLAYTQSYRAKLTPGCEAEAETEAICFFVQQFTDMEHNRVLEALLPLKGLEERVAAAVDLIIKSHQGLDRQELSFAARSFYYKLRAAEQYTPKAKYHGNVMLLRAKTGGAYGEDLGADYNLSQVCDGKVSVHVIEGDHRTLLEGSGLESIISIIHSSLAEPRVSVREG

Structure (SMILES): CC(=O)S[C@@H]1CC2=CC(=O)CC[C@]2(C)[C@H]2CC[C@@]3(C)[C@@H](CC[C@@]34CCC(=O)O4)[C@H]12
- outcome [1]: inactive
- AC50 [2]: 0.805 µM (active)
- outcome [3]: inactive
- AC50 [4]: 1.63 µM (active)
- outcome [5]: inactive
- outcome [6]: inactive
- outcome [7]: inactive
- outcome [8]: inactive
- outcome [9]: inactive
- outcome [10]: inactive
- AC50 [11]: 37.3 µM (active)
- outcome [12]: inactive
- outcome [13]: inactive
- outcome [14]: inactive
- AC50 [15]: 60.7 µM (active)
- AC50 [16]: 60.3 µM (active)
- outcome [17]: inactive
- outcome [18]: inactive
- outcome [19]: inactive
- AC50 [20]: 828 nM (active)

Structure (SMILES): CC(C)(C)[C@@H](O)[C@@H](Cc1ccc(Cl)cc1)n1cncn1
- outcome [1]: inactive
- outcome [2]: inactive
- outcome [3]: inactive
- outcome [5]: inactive
- outcome [6]: inactive
- outcome [9]: inactive
- outcome [10]: inactive
- AC50 [11]: 50 µM (active)
- outcome [12]: inactive
- outcome [13]: inactive
- outcome [15]: inactive
- outcome [16]: inactive
- AC50 [17]: 33.9 µM (active)
- outcome [18]: inactive
- outcome [19]: inactive

Structure (SMILES): CC(C)(c1ccc(O)cc1)c1ccc(O)cc1
- outcome [1]: inactive
- outcome [2]: inactive
- outcome [3]: inactive
- AC50 [4]: 3.26 µM (active) [middle of 4 runs]
- outcome [7]: inactive
- outcome [8]: inactive
- outcome [9]: inactive
- outcome [10]: inactive
- outcome [11]: inactive
- outcome [12]: inactive
- outcome [13]: inactive
- outcome [14]: inactive
- outcome [15]: inactive
- outcome [16]: inactive
- AC50 [17]: 11.7 µM (active)
- outcome [17]: inactive
- outcome [18]: inactive
- outcome [19]: inactive
- AC50 [20]: 3570 nM (active)
- outcome [20]: inactive

Structure (SMILES): CC(=O)[C@H]1CC[C@H]2[C@@H]3CCC4=CC(=O)CC[C@]4(C)[C@H]3CC[C@]12C
- outcome [1]: inactive
- AC50 [2]: 7.97 µM (active)
- outcome [3]: inactive
- outcome [7]: inactive
- outcome [8]: inactive
- AC50 [9]: 5 µM (active)
- AC50 [10]: 60.6 µM (active)
- AC50 [11]: 82.1 µM (active)
- outcome [12]: inactive
- AC50 [13]: 16.8 µM (active)
- outcome [14]: inactive
- AC50 [15]: 50 µM (active)
- AC50 [16]: 34.1 µM (active)
- AC50 [17]: 34.6 µM (active)
- AC50 [18]: 77.8 µM (active)
- AC50 [19]: 80.5 µM (active)

Structure (SMILES): CCN(Cc1c(F)cccc1Cl)c1c([N+](=O)[O-])cc(C(F)(F)F)cc1[N+](=O)[O-]
- outcome [1]: inactive
- outcome [2]: inactive
- AC50 [3]: 15.3 µM (active)
- outcome [7]: inactive
- AC50 [8]: 13.7 µM (active)
- outcome [9]: inactive
- outcome [10]: inactive
- AC50 [11]: 50 µM (active)
- outcome [12]: inactive
- outcome [13]: inactive
- outcome [15]: inactive
- AC50 [16]: 50 µM (active)
- AC50 [17]: 14.8 µM (active)
- outcome [18]: inactive
- outcome [19]: inactive
